# According to PubChem BioAssay (Tox21):
# Where “and” joins values, the source holds several entries; their conditions need not be identical. Equal entries are not always repeated. Records with an inconclusive call do not appear. A call without a number means that no potency is given here. Some compounds were tested as several samples or in several runs, with calls that do not always agree. Calls of active or inactive are those of the source. The call rests on the fitted dose curve; in most records, active means well fitted cell-killing curve with a large enough effect in the repeat runs; inconclusive means weak or mixed curves, or effect the other way; inactive means no such curve, though single readings can be large or run the other way.
# Test: qHTS assay to identify small molecule antagonists of the sonic hedgehog signaling (Shh) pathway - cell viability counter screen (AID 1259367); further: nearly all actives have a fitted effect of over 55% in size
# Details: NIH/3T3 Gli1-Luc viability, CellTiter-Fluor, 24 h; series mostly up to 92.4 µM
# Description: National Center for Advancing Translational Sciences [NCATS]
# NIH Chemical Genomics Center [NCGC]
# U.S. Environmental Protection Agency [EPA]
# National Institutes of Environmental Health Sciences [NIEHS]
# National Toxicology Program [NTP]
# U.S. Food and Drug Administration [FDA]
# The sonic hedgehog (Shh) pathway is essential for normal embryonic development. Dysregulation of the Shh pathway can cause severe developmental defects in organs. Therefore chemicals that interfere with the pathway are potential developmental toxicants. A cell line designated 3T3Gli1-Luc (DMB/OARSA/CFSAN/FDA, Laurel, MD), a NIH/3T3 derived clone containing stably integrated Gli1-Luc reporter is used to detect chemical interference of the Shh pathway, by changes in the expression of the firefly Luc gene under the control of the Gli1 transcriptional response element. This cell line was used to screen Tox21 libraries for identifying and prioritizing the potential developmental toxicants that interfere Shh pathway. Conditioned medium-stimulated mode was used to screen for chemicals inhibiting Shh signaling. The cytotoxicity of the compounds was tested in parallel by measuring the cell viability using CellTiter-Fluor assay system (Promega, Madison, WI) in the same wells.
# Tox21 Assay Protocol Summary:
# 3T3 Gli1-Luc cells were dispensed at 2,000 per well in 5uL of culture medium into white solid bottom 1536-well plates (Greiner Bio-One, Monroe, NC) using a Multidrop Combi (Thermo Scientific, Waltham, MA) dispenser. The assay plates were incubated at 37 C and 5% CO2 for 4hr, and then 23nL of compounds dissolved in DMSO and positive control were transferred using a Pintool station (Wako, San Diego, CA). The compound transfer was followed by the addition of 1ul conditioned medium or assay buffer using two separate tips of Flying Reagent Dispenser (FRD, Aurora Discovery, San Diego, CA). The assay plates were incubated at 37C and 5% CO2 for 24hr. For viability read, after 23hr of compound treatment, 1uL of CellTiter-Fluor reagent (Promega Corporation, Madison, WI) was added to each well of the assay plates using Flying Reagent Dispenser (FRD, Aurora Discovery, San Diego, CA) and incubated the assay plates at 37C for 1hr. The fluorescence signal was quantified using a ViewLux plate reader (Perkin Elmer, Shelton, CT).
# Potency means the concentration at half of the fitted maximal effect.
row,Structure (SMILES),Potency
1,O=C(O)Cc1cccc2ccccc12,inactive
2,COc1ccccc1NC(=O)CC(C)=O,inactive
3,C#C[C@]1(O)CC[C@H]2[C@@H]3CCC4=CC(=O)CC[C@@H]4[C@H]3CC[C@@]21CC,inactive
4,CC(C)CC(C)CC(O)CC(C)C (stereo not given),inactive
5,COC(=O)c1ccc(O)cc1,inactive
6,N[C@@H](Cc1c[nH]c2ccc(O)cc12)C(=O)O,inactive
7,NC(=O)N1c2ccccc2C=Cc2ccccc21,inactive
8,CC(O)COc1ccccc1 (stereo not given),inactive
9,COc1cc2c(c(OC)c1OC)-c1ccc(OC)c(=O)cc1[C@@H](NC(C)=O)CC2,inactive and 48.6 nM (active) and 376 nM (active)
10,CC1=C(/C=C/C(C)=C/C=C/C(C)=C/C(=O)O)C(C)(C)CCC1,inactive
11,CCCCCCCCCCCCCCCCCC(=O)OCC(O)CO (stereo not given),inactive
12,Cc1c(N(C)C)c(=O)n(-c2ccccc2)n1C,inactive
13,C=C(C)OC(C)=O,inactive
14,Cc1cccc(Nc2cc(Cl)nc(SCC(=O)O)n2)c1C,inactive
15,COc1ccc(C(=O)c2ccccc2)c(O)c1,inactive
16,C=CCOC(=O)CC(C)C,inactive
17,COc1cc(O)c(C(=O)c2ccccc2)cc1S(=O)(=O)O,inactive
18,COC(=O)C1CCC(C(=O)OC)CC1 (stereo not given),inactive
19,Cc1ccc(O)c(-n2nc3ccccc3n2)c1,inactive
20,C/C=C/c1ccc(O)c(OC)c1,inactive

row,Structure (SMILES),Potency
1,O=C(O)CCCCC1CCSS1 (stereo not given),inactive
2,COCCOCCOC,inactive
3,O=[N+]([O-])c1ccc(O)cc1,56.6 µM (active)
4,NCCNc1cccc2ccccc12,inactive
5,N[C@@H](Cc1c[nH]c2ccccc12)C(=O)O,inactive
6,O=C(OCc1ccccc1)c1ccccc1,inactive
7,COC(=O)c1ccc(C=O)cc1,inactive
8,OC[C@@H](O)[C@@H](O)[C@H](O)[C@H](O)CO,inactive
9,C[C@]12C[C@H](O)[C@H]3[C@@H](CCC4=CC(=O)CC[C@@]43C)[C@@H]1CC[C@@H]2C(=O)CO,inactive
10,CCN(CC)CCOC(=O)c1ccc(N)cc1,inactive
11,C[C@]12CC[C@@H]3c4ccc(O)cc4CC[C@H]3[C@@H]1CCC2=O,inactive
12,CCCCOCCOCCSC#N,inactive
13,CC(=O)OC/C=C(C)/C=C/C=C(C)/C=C/C1=C(C)CCCC1(C)C,inactive
14,NC(N)=NC(N)=NCCc1ccccc1,inactive
15,COCC(C)N (stereo not given),inactive
16,CCCCOCCOCCOC(C)=O,inactive
17,COC1=CC(=O)C[C@@H](C)[C@]12Oc1c(Cl)c(OC)cc(OC)c1C2=O,inactive
18,Cn1cnc2c1c(=O)[nH]c(=O)n2C,inactive
19,CCCCNC(=O)NS(=O)(=O)c1ccc(N)cc1,inactive
20,C[C@]12CC[C@@H]3c4ccc(O)cc4C[C@@H](CCCCCCCCCS(=O)CCCC(F)(F)C(F)(F)F)[C@H]3[C@@H]1CC[C@@H]2O (stereo not given in full),inactive
